Mito fusion yeast = inhibitors of mitochondrial division or activators of mitochondrial fusion. S. cerevisiae fusion-defective mutant growth rescue, CellTiterGlo 48 h. Potency, µM (series often up to 46.1 µM), without a hit: top-dose growth rescue (activation), hits mostly activators. 320,000 tested, 0.23% active. AID 485298; further: % of control where 0% means no effect; nearly all actives have a fitted effect of over 45% in size
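Compounds are tested for their ability to restore growth of mitochondrial fusion-defective yeast strains at non-permissive 37C in YPEG medium over 48 hours. Viability is quantified by luciferase luminescence.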
MCF10A rereplic = induces DNA re-replication in MCF 10a normal breast cells. MCF 10A DNA re-replication, Hoechst nuclear intensity, 48 h. Potency, µM (series often up to 46.1 µM), for the others: top-dose activity, positive = re-replication, actives largely listed as activators. 350,000 tested, 2.9% active. AID 624296; further: % of control where 0% means no effect; nearly all actives have a fitted effect of over 50% in size
AT treatment = potential ataxia-telangiectasia treatments restoring KAP-1 phosphorylation | F2112 A-T fibroblasts, KAP-1 phosphorylation AlphaLISA; neocarzinostatin DNA damage 30 min before lysis | Potency, µM (top dose mostly 57.5 µM), without a hit: at the top dose activation, usual class: activators | 320,000 tested, 0.19% active | AID 485349; further: % of control where 0% means no effect; nearly all actives have a fitted effect of over 45% in size
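hTERT-immortalized A-T patient fibroblasts (F2112), 500 cells/well in OPTI-MEM, 1% FBS, got compounds for 60 min, then NCS for 30 min at 37C. Lysates were then assayed for phospho-KAP-1 by AlphaLISA (anti-pKAP1 donor, anti-KAP1 acceptor beads), 6 hr at 25C.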
a7 integrin act = integrin-mediated muscular dystrophy alleviation activation. alpha7betagal myoblasts, beta-gal FDG fluorescence, 48 h. AID 624291. 350,000 tested, 0.064% active. Potency, µM (series often up to 38.3 µM), inactives show top-dose activation, actives largely listed as activators;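 further: 100% = response of the positive control SU9516; nearly all actives have a fitted effect of over 60% in size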
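Alpha7betagal+/- myoblasts (passage 13) were plated 16-24 hr, then exposed to compounds (1:260 dilution of DMSO stock) for 48 hours at 37C. After MPER lysis, β-galactosidase reporter activity was read as FDG fluorescence (ex 480/em 540) after 30 minutes.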
SW480 rereplic = DNA re-replication induction in SW480 cells | SW480 DNA re-replication, Hoechst DNA content imaging, 48 h | Potency, µM (series often up to 46.1 µM), without a hit: at the top dose re-replication activation, hits mostly activators | 340,000 tested, 1.8% active; further: % of control where 0% means no effect; nearly all actives have a fitted effect of over 55% in size
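SW480 cells exposed to compounds for 48 hr at 37 C, 5% CO2, then Hoechst-stained 40 min. Nuclear DNA content imaged by fluorescence scanning (405 nm excitation, 500-530 nm emission); re-replication scored as increased high-intensity nuclei.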
* = called active by the depositor; [ ] = dose if it differs, or a comment. Rows were chosen to be rich in hits. Some 4.2% of all compounds tested hit in one or more screens of this group. The call rests on the fitted dose curve; in most records, active means well fitted activation curve with a large enough effect; inconclusive means small, poorly fitted or top-dose-only effect; inactive means no such curve, though single readings can be large or run the other way. Potency means the concentration at half of the fitted maximal effect.

Results for CCCCn1c(CCn2nc(C)c(Br)c2C)n[nH]c1=S ?
Mito fusion yeast: -4%; MCF10A rereplic: -13%; AT treatment: -2%; a7 integrin act: -11%; SW480 rereplic: 5%

How did COc1cccc(/C=N\NC(C)=O)c1OC/C=C/c1ccccc1 do in these assays?
Mito fusion yeast: 10%; MCF10A rereplic: 25%; AT treatment: 0%; a7 integrin act: -13%; SW480 rereplic: inconclusive

What do the screens show for `CCOC(=O)c1c(NC(=O)/C=C/c2ccc3c(c2)OCO3)sc(C)c1C`?
Mito fusion yeast: -5%; AT treatment: 4%

Results for COC(=O)c1ccc(-n2c(C)cc(C(=O)CCl)c2C)cc1 ?
Mito fusion yeast: -5%; MCF10A rereplic: 12µM*; AT treatment: -4%; a7 integrin act: -36%; SW480 rereplic: inconclusive

Results for C(=Cc1c[nH]c2ccccc12)c1ccc2ccccc2n1 ?
MCF10A rereplic: 0.92µM*; a7 integrin act: -44%; SW480 rereplic: inconclusive

How did CCNc1ccc(C(=O)Nc2ccc3nc(C)sc3c2)cc1[N+](=O)[O-] do in these assays?
Mito fusion yeast: 35µM*; MCF10A rereplic: 1%; AT treatment: 1%; a7 integrin act: -12%; SW480 rereplic: -5%

How did C/C(=N\OCC(=O)Nc1ccccc1Br)c1cccs1 do in these assays?
Mito fusion yeast: -8%; MCF10A rereplic: inconclusive; AT treatment: 19%; a7 integrin act: 16%; SW480 rereplic: 0.15µM*

What do the screens show for `CN(C)C(=S)N=c1ssc(=S)n1Cc1ccccc1`?
MCF10A rereplic: inconclusive; a7 integrin act: -47%; SW480 rereplic: 5.2µM*

Results for CCN(CC)C(=O)C1=C(C)N(Cc2ccc(OC)cc2)C(=O)C(CC(=O)NCC2CCCCC2)C1 (stereo not given) ?
a7 integrin act: -33%

How did NCCC(O)(P(=O)(O)O)P(=O)(O)O do in these assays?
MCF10A rereplic: 1%; SW480 rereplic: -5%

What do the screens show for `CCOCCCNC(=O)/C(C#N)=C/c1ccc([N+](=O)[O-])o1`?
Mito fusion yeast: -2%[9.22 µM]; MCF10A rereplic: 5.2µM*; AT treatment: -5%; a7 integrin act: -1%; SW480 rereplic: inconclusive

How did O=C(/C=C/c1ccc(-c2cccc([N+](=O)[O-])c2)o1)N1CCOCC1 do in these assays?
Mito fusion yeast: 6%; MCF10A rereplic: 14%; AT treatment: -19%; a7 integrin act: 0%; SW480 rereplic: -6%

How did CCn1ccnc1CN1CCc2c([nH]c3ccccc23)C1C1CCCCC1 (stereo not given) do in these assays?
Mito fusion yeast: -5%; MCF10A rereplic: -4%; AT treatment: 4%; a7 integrin act: 13%; SW480 rereplic: -3%

What do the screens show for `COc1ccc(C2OC(=O)CC2C(=O)N2CCN(c3cc(Cl)ccc3C)CC2)cc1OC` (stereo not given)?
Mito fusion yeast: -2%; MCF10A rereplic: -1%; AT treatment: 12%; a7 integrin act: -9%; SW480 rereplic: 0%

How did CCOc1ccc(S(=O)(=O)N2CCN(C(=O)Cc3n[nH]c(=O)c4ccccc34)CC2)cc1 do in these assays?
Mito fusion yeast: -4%; MCF10A rereplic: 0%; AT treatment: 3%; a7 integrin act: 7%; SW480 rereplic: 1%

What do the screens show for `Cc1nn(C)c(C(=O)NC2C3CC4CC(C3)CC2C4)c1Cl` (stereo not given)?
Mito fusion yeast: -53%; MCF10A rereplic: 15%; AT treatment: 1%; a7 integrin act: 12%; SW480 rereplic: 23µM*

Results for COc1ccc2c(c1)c(N=NC(N)=S)c(O)n2CC(=O)c1ccccc1 ?
Mito fusion yeast: 0%; MCF10A rereplic: -1%; AT treatment: 0.71µM*; a7 integrin act: 11%; SW480 rereplic: -4%

What do the screens show for `Cc1ccc(C)c(C(=O)N(Cc2nc(-c3ccc(Cl)cc3)no2)C(C)C)c1`?
Mito fusion yeast: inconclusive; MCF10A rereplic: 23µM*; AT treatment: -1%; a7 integrin act: -5%; SW480 rereplic: 2%

What do the screens show for `N#Cc1sc2nc(-c3cccs3)cc(-c3ccccc3)c2c1N`?
Mito fusion yeast: 3%; MCF10A rereplic: 3%; AT treatment: 25%; a7 integrin act: 0%; SW480 rereplic: -5%

How did CCn1c(N2CCN(C(=S)NCC(C)C)CC2)nc2ccccc21 do in these assays?
Mito fusion yeast: -3%; MCF10A rereplic: 18µM*; AT treatment: -3%; a7 integrin act: 26%; SW480 rereplic: 17%

What do the screens show for `N#CCCN(Cc1ccccc1)C(=O)CCC(=O)c1ccc(F)cc1`?
a7 integrin act: 1%

Results for CC1CCN(CC(=O)Nc2ccccc2Sc2ccccc2)CC1 ?
Mito fusion yeast: 14%; MCF10A rereplic: 15µM*; AT treatment: inconclusive; a7 integrin act: -7%; SW480 rereplic: inconclusive

What do the screens show for `Cn1cccc1/C=C1\CC(C(C)(C)C)C/C(=C\c2cccn2C)C1=O` (stereo not given)?
Mito fusion yeast: 11%; MCF10A rereplic: 3.7µM*; AT treatment: -6%; a7 integrin act: 4%; SW480 rereplic: inconclusive

How did O=c1c2ccccc2nc(/C=C/c2ccc([N+](=O)[O-])o2)n1CCCO do in these assays?
Mito fusion yeast: -20%; MCF10A rereplic: 4.5µM*; AT treatment: 4%; a7 integrin act: inconclusive; SW480 rereplic: 4.5µM*

Results for CC(=O)n1cc(N(C(=O)CCl)c2ccc(Cl)cc2)c2ccccc21 ?
Mito fusion yeast: -18%; MCF10A rereplic: inconclusive; AT treatment: inconclusive; a7 integrin act: -3%; SW480 rereplic: 2.6µM*

How did O=C(Nc1ccc(Cl)cn1)C1CCCN(c2ncnc3c2nc2n3CCCCC2)C1 (stereo not given) do in these assays?
Mito fusion yeast: inconclusive; MCF10A rereplic: 2%; AT treatment: -2%; a7 integrin act: 2%; SW480 rereplic: 26µM*

Results for CCCn1ncc(CN2CCC(n3nccc3NC(=O)c3ccccc3Cl)CC2)c1C ?
Mito fusion yeast: 0%; MCF10A rereplic: inconclusive; AT treatment: -3%; a7 integrin act: 0%; SW480 rereplic: 3%

What do the screens show for `O=C(CCn1c(=O)oc2ccccc21)NCCN1CCOCC1`?
Mito fusion yeast: 3%; MCF10A rereplic: -12%; AT treatment: 41%; a7 integrin act: 23%; SW480 rereplic: -3%

How did COc1ccc(CN(C(=O)CSc2nnc(-c3c[nH]c4ccccc34)o2)c2ccc(F)cc2)cc1OC do in these assays?
Mito fusion yeast: inconclusive; MCF10A rereplic: 4.1µM*; a7 integrin act: -76%; SW480 rereplic: 7%

Results for Cc1noc(/C=C/N(C)C)c1S(=O)(=O)N(C)Cc1ccc(F)cc1 ?
Mito fusion yeast: -14%; MCF10A rereplic: 8%; AT treatment: 32µM*; a7 integrin act: 29%; SW480 rereplic: -9%

Screening data (PubChem BioAssay)
